The values below come from PubChem BioAssay (EPA / NIEHS).

More than one record can exist for a structure, and the calls need not agree. Active and inactive are the calls of the source. The calls were made as follows: active = hit-call score of the fitted dose curve at least 0.9, where 1 is the maximum; inactive = score below 0.9.

One assay is described as follows: BSK_SAg_Proliferation: Cell Proliferation Assessment in the BioMAP Diversity Plus: SAg Assay (AID 2283095). To be noted: primary human HUVEC with PBMC. An outline of the steps:
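Human umbilical vein endothelial cells co-cultured with PBMC; sulforhodamine B total-protein staining (0.1% SRB after 10% TCA fixation, absorbance 560 nm) at 96 h in sub-confluent culture. Fitted bidirectionally against DMSO.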
What is called AC50 is the midpoint of the concentration-response curve, whichever way the signal moves. Turning to `Cc1ccc2nc3sc(=O)sc3nc2c1`, the AC50 was 7.93 µM (active). Regarding `Nc1c(Oc2ccccc2)cc(O)c2c1C(=O)c1ccccc1C2=O`, the outcome was inactive. On to `Cc1cc(C)cc(C)c1`, for which the result was inactive.

Consider `CCN(CC)C(=O)C(Cl)=C(C)OP(=O)(OC)OC`, for which the outcome was inactive. Turning to `Oc1cccc(-c2ccccc2)c1`, the AC50 is 20 µM (active).

Consider `[Cl][Sn]([c]1ccccc1)([c]1ccccc1)[c]1ccccc1`, for which the half-maximal activity concentration (AC50) is 0.0609 µM (active). Take `OCCCCO`: the AC50 is 0.61 µM (active) and the result was inactive. Consider `OCCN(CCO)CCO`, for which the result was inactive. Turning to `CCOC(=O)C(SP(=S)(OC)OC)c1ccccc1` (centres undefined), the concentration at half-maximal activity (AC50) is 35.3 µM (active). On to `OC(Cc1ccccc1Cl)(Cn1cncn1)C1(Cl)CC1` (centres undefined), for which the result was inactive. Same read-out and setting: with `CCC(C)(C#N)N=NC(C)(C#N)CC` (centres undefined) the entry was “inactive”.

Consider `C[C@]12CC[C@@H](O)C[C@@H]1CC[C@@H]1[C@@H]2CC[C@]2(C)C(=O)CC[C@@H]12`, for which the result was inactive. Take `Cc1ccccc1OP(=O)(Oc1ccccc1)Oc1ccccc1`: the outcome was inactive. As to `Oc1cc(Cl)c(Cl)cc1Cl`, the AC50 was 30.6 µM (active). In the case of `O=C(O)COc1cc(Cl)c(Cl)cc1Cl`, the result was inactive. Turning to `Cc1cc(Cl)ccc1OC(C)C(=O)O` (centres undefined), the outcome was inactive. Turning to `O=C(CCl)NCO`, the result was inactive. In the case of `Clc1cccc(Cl)c1Cl`, the result was inactive. In the case of `Cc1c([N+](=O)[O-])c(C)c([N+](=O)[O-])c(C(C)(C)C)c1[N+](=O)[O-]`, the AC50 is 6.82 µM (active).

Regarding `CC(C)(C)c1cc([N+](=O)[O-])cc(C(C)(C)C)c1O`, the result was inactive. As for `O=C1C=CC(=O)c2ccccc21`, the AC50 is 0.125 µM (active). On to `Clc1cccc(Cl)c1`, for which the result was inactive. For the compound `O=C(N[C@H]1CN2CCC1CC2)c1ccc2c(c1)OCCO2`, the result was inactive. `COCC(=O)N(c1c(C)cccc1C)[C@H](C)C(=O)OC`: the outcome was inactive.

For the compound `NC(=O)CCl`, the outcome was inactive. `Oc1ccc(Cc2ccc(O)cc2)cc1`: the result was inactive.

`CCOP(=O)(OCC)OC(=CCl)c1ccc(Cl)cc1Cl`: the outcome was inactive. Regarding `CCCCN(CCCC)C(=S)[S-].CCCCN(CCCC)C(=S)[S-].[Ni+2]`, the outcome was inactive.

On to `O=C(Cc1ccccc1)OCCc1ccccc1`, for which the outcome was inactive. `O=[N+]([O-])c1ccc(Nc2ccccc2)cc1`: the result was inactive.

On to `COc1ccccc1N`, for which the outcome was inactive. In the case of `N#Cc1cccnc1`, the result was inactive.

The nature of a further assay: BSK_SAg_SRB: Viability Assessment in the BioMAP Diversity Plus: SAg Assay (AID 2283096).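 Also: cells read one day after compound addition; hits may be either gain or loss of signal compared with DMSO.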 To be noted: primary human HUVEC with PBMC. Summed up:
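Total protein by sulforhodamine B staining, 24 h after dosing, in HUVEC–PBMC co-culture; DMSO-referenced bidirectional fitting.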
In the case of `Cc1cc(C)cc(C)c1`, the result was inactive. For `Oc1cccc(-c2ccccc2)c1`, the AC50 is 20 µM (active). `[Cl][Sn]([c]1ccccc1)([c]1ccccc1)[c]1ccccc1`: the AC50 is 0.337 µM (active). In the case of `CCOC(=O)C(SP(=S)(OC)OC)c1ccccc1` (centres undefined), the outcome was inactive. Consider `OC(Cc1ccccc1Cl)(Cn1cncn1)C1(Cl)CC1` (centres undefined), for which the outcome was inactive. As for `CCC(C)(C#N)N=NC(C)(C#N)CC` (centres undefined), the result was inactive. As to `Cc1cc(Cl)ccc1OC(C)C(=O)O` (centres undefined), the result was inactive.

On to `O=C(CCl)NCO`, for which the outcome was inactive.

Consider `Clc1cccc(Cl)c1Cl`, for which the result was inactive.

As to `Cc1c([N+](=O)[O-])c(C)c([N+](=O)[O-])c(C(C)(C)C)c1[N+](=O)[O-]`, the outcome was inactive.

Consider `O=C(N[C@H]1CN2CCC1CC2)c1ccc2c(c1)OCCO2`, for which the result was inactive. As to `Oc1ccc(Cc2ccc(O)cc2)cc1`, the result was inactive. For the compound `CCOP(=O)(OCC)OC(=CCl)c1ccc(Cl)cc1Cl`, the outcome was inactive.

Take `O=C(Cc1ccccc1)OCCc1ccccc1`: the outcome was inactive.

`O=[N+]([O-])c1ccc(Nc2ccccc2)cc1`: the result was inactive. For the compound `COc1ccccc1N`, the outcome was inactive.
